Source: PubChem BioAssay AID808 (Columbia University Molecular Screening Center, 2007)
In all, about 93,000 compounds went through this assay and about 180 (0.19%) were called active. The entries come from a sample that favours actives as a whole. Values without a mark were called inactive.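 How the source made its calls: active means activation above the screen mean plus 3 SD, with well images confirming the hit on visual review (cut at about 28% in these data, passing the limit was not always enough); inconclusive means activation above that limit but images do not confirm it; inactive means activation not above that limit.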

Experiment: potentiators of TNFa-induced VCAM1 expression, primary screen, imaging, HUVEC, TNFa stimulus, immunofluorescence (AID 808);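 further: signal is the number of cytoplasmic VCAM-1 stained grains per positive cell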
Details: HUVEC TNFa-stimulated VCAM-1 immunofluorescence, high-content imaging; at 2 µM; hits give high values; scaled per plate to unstimulated/TNFa-only wells

| Structure (SMILES) | activation |
| --- | --- |
| CCCNS(=O)(=O)c1ccc(CCC(=O)NCc2cccnc2)cc1 | 34.1% |
| COc1ccc2c(c1OC)C(=O)N(c1ncn[nH]1)C2 | -7.1% |
| CN(C)S(=O)(=O)c1ccc(N2CCCC2)c(C(=O)NCc2ccccc2)c1 | -5.1% |
| Cc1ccc2c(c1)sc1ncc(NC(=O)c3ccccc3)c(=O)n12 | -3.1% |
| CCOc1ccc(NC(=O)CCC(=O)n2nc(C)cc2C)cc1 | -6.7% |
| CN1CCN(c2nc3c(c(=O)[nH]c(=O)n3C)n2Cc2cccc3ccccc23)CC1 | -8.9% |
| COc1cc(-c2nc(-c3ccncc3)no2)cc(OC)c1OC | 1.5% |
| Oc1ccc2nc(Cc3ccccc3)[nH]c2c1 | 5.6% |
| Cc1c(C(=O)OCC(=O)N(CCC#N)c2ccccc2)oc2c1ccc1ccccc12 | -4.9% |
| Cc1cc(C)n(-c2nc(O)cc(=O)[nH]2)n1 | -0.9% |
| O=C(Nc1ccc(Sc2ccc(Br)cc2)cc1)c1ccco1 | -2.8% |
| c1ccc(-c2cn3cccnc3n2)cc1 | -0.6% |
| O=S(=O)(c1cccs1)N1CCN(Cc2ccccc2)CC1 | 6.9% |
| CSc1nc2ccccc2cc1/C=C(\C#N)c1ccc(Cl)cc1Cl | -3.2% |
| COC(=O)c1ccc(NC(=O)Nc2ccc(C)cc2)cc1 | -1.4% |
| CCC(CC)c1nnc(NS(=O)(=O)Cc2ccccc2)s1 | 11.2% |
| O=C(COC(=O)c1ccc(S(=O)(=O)N2CCc3ccccc3C2)cc1)NC(=O)NCc1ccco1 | -0.5% |
| Cc1cc(Nc2ccccc2)n(CCC#N)n1 | -2.1% |
| CCN(CC)CCCNC(=O)CCc1ccccc1 | 4.1% |
| Cc1ccc(OCC(=O)Nc2cccc3c2CCCC3)cc1C | -1.7% |
| O=C(Nc1ccncc1)c1c(F)cccc1F | 76.2% (active) |
| NS(=O)(=O)c1cccnc1Nc1cccc(Cl)c1 | 4.4% |
| COc1cc(/C=N/NC(=O)Nc2ccccc2)ccc1OCCOc1ccccc1C | -51.1% |
| Cn1cnc([N+](=O)[O-])c1Nc1ccccc1O | 17.4% |
| Cc1ccc(OCc2nnc(NC(=O)OCC(C)C)s2)cc1 | 0.2% |

| Structure (SMILES) | activation |
| --- | --- |
| CCOC(=O)c1sc(NC(=S)n2cc(C)cn2)c(C(=O)OCC)c1C | -0.6% |
| O=C(c1ccco1)N1CCN(CC(=O)N(C2CCCCC2)C2CCS(=O)(=O)C2)CC1 (stereo not drawn) | -39.3% |
| Cc1[nH]c2ccccc2c1C(=O)CSCC(=O)O | 4.2% |
| COc1ccccc1NC1=NC(c2ccc(Cl)cc2)N=C(N)N1 (stereo not drawn) | -12.5% |
| Cc1ccc(-c2csc(NC(=O)c3cccs3)n2)cc1 | 5.6% |
| O=C(COC(=O)C12CC3CC(CC(C3)C1)C2)NCc1ccco1 | 3.3% |
| COc1cccc(OCc2cc(/C=N/NC(=O)c3nc(Cl)c(Cl)c(N)c3Cl)ccc2OC)c1 | -6.7% |
| COc1ccccc1C(=O)C(O)c1ccccc1OC (stereo not drawn) | 4.6% |
| O=C(CO/N=C/c1ccccc1O)NNC(=O)c1ccccc1Cl | 2.1% |
| O=C(Nc1ncc2c(n1)CC(c1ccco1)CC2=O)c1ccc(Cl)cc1 (stereo not drawn) | -91.4% |
| CC1(C)CC(=O)C=C(N2CCCC2)C1 | 79% (active) |
| COc1ccc(/C=N/Nc2nc3ccccc3o2)cc1OC | 32.9% (active) |
| CCOc1cc(-c2cc(-c3ccc(OC)cc3)nc(N)c2C#N)ccc1O | 32.6% (active) |
| Cc1ccc(N2C(=O)c3ccccc3C2(O)c2ncc[nH]2)cc1 (stereo not drawn) | -0.7% |
| CCOC(=O)CCc1c(C)c(C#N)c2[nH]c3ccccc3n2c1=O | 0.5% |
| O=C(NCc1cccnc1)Nc1ccccc1F | 10.6% |
| O=C(COc1ccc2ccccc2c1)N1CCN(C(=O)c2cccs2)CC1 | -21.6% |
| COc1cc(OC)c(C(=O)NC2CCCCCC2)cc1OC | -3.2% |
| C=CCn1c(N)c(C(=O)OCC(C)C)c2nc3ccccc3nc21 | -94.4% |
| COc1ccc(Nc2cc(=O)oc3ccccc23)cc1 | -88.9% |
| NC(=O)CCCC1=NS(=O)(=O)c2ccccc2N1 | 2.1% |
| CC(C)NC(=O)c1ccccc1S(=O)c1ccccc1C#N (stereo not drawn) | -0.6% |
| COc1ccccc1NC(=O)CSc1nnc(Cn2nnc(-c3ccccc3)n2)n1-c1ccccc1 | 11.3% |
| NC(=O)COc1ccc2c3c(c(=O)oc2c1)CCCCC3 | -35% |
| O=C(CS(=O)(=O)c1cn(Cc2cccc(F)c2)c2ccccc12)N1CCCCC1 | -50.1% |

| Structure (SMILES) | activation |
| --- | --- |
| O=C(CSc1nc2ccccc2o1)N1CCN(c2ccc(Cl)cc2)CC1 | 6.9% |
| Cc1ccc(S(=O)(=O)NC(=O)N2CCCC(C)(C)C2)cc1 | 4.1% |
| CN(C)CCCn1c(N)c(C#N)c2nc(C#N)c(C#N)nc21 | -7.9% |
| CC(=O)c1cccc(S(=O)(=O)N2CCC(n3nnc4cc(F)ccc43)CC2)c1 | -54.7% |
| CCOC(=O)N1CCN(C(c2cccnc2)c2ccc3cccnc3c2O)CC1 (stereo not drawn) | -10% |
| CC1(C)C2CCC13CS(=O)(=O)NC3C2 (stereo not drawn) | 19.3% |
| CCCCN=C1N/C(=C\c2ccco2)C(=O)N1c1ccccc1 | -7.6% |
| Nc1cc(=O)nc(SCc2ccccc2)n1Cc1ccco1 | -95% |
| CC1=NN(C(C)C)C(=O)C1 | 25% (active) |
| Cc1cc(=O)oc2cc(OCC3CC(c4ccccc4Cl)=NO3)ccc12 (stereo not drawn) | -59.7% |
| c1ccc(CSc2nnc(-c3ccco3)n2Cc2ccccc2)cc1 | 1.1% |
| COc1cccc(C(=O)Nc2ccc(NC(=O)c3ccco3)cn2)c1 | 8.2% |
| O=C(NCc1ccco1)c1sc2cccc(F)c2c1Cl | 0.7% |
| CCn1c(NC(=O)c2ccccc2)c(-c2cccs2)c(=O)c2ccccc21 | -8.7% |
| COCCOC(=O)C1=C(C)N=c2s/c(=C\c3cccs3)c(=O)n2C1c1cccs1 (stereo not drawn) | -3.2% |
| NNC(=O)C1CCCn2c1nc1sc3c(c1c2=O)CCCC3 (stereo not drawn) | -4.7% |
| COC(=O)C1=C(C)N=C2SC(C)C(=O)N2C1/C=C/c1ccccc1 (stereo not drawn) | -6.2% |
| CCCN1Cc2cccc(C(=O)Nc3ccc(S(=O)(=O)N4CCCCCC4)cc3)c2C1=O | 1.5% |
| O=C(c1ccco1)N1CCN(C(=O)C2c3ccccc3Oc3ccccc32)CC1 | -5.9% |
| O=C(c1ccc(Cl)cc1)c1ccc(OCC(O)CN2CCCCC2)cc1 (stereo not drawn) | -0.9% |
| O=C(Nc1nccs1)C1CCN(S(=O)(=O)c2ccc(Cl)c(C(F)(F)F)c2)CC1 | -9.5% |
| O=C(CSCc1ccccc1Cl)NNC(=O)c1ccccc1 | -5.4% |
| Cn1c(C(=O)OC(C(=O)NC2CCCCC2)c2ccccn2)cc2sccc21 (stereo not drawn) | 7.6% |
| Cc1cccc(OCCCC(=O)Nc2ccc(S(=O)(=O)N3CCCC3)cc2)c1 | -20.4% |
| C=CCOc1ccc(/C=N/n2cncn2)cc1OC | 4.4% |

| Structure (SMILES) | activation |
| --- | --- |
| O=C(NCCN1CCN(Cc2ccccc2)CC1)c1cc2c(=O)[nH]c3ccccc3c2s1 | 2.1% |
| O=C(OCC(=O)N1CCCC1)c1ccco1 | -4.1% |
| Cc1c(Nc2cc(N3CCCC(C)C3)c3nonc3c2[N+](=O)[O-])c(=O)n(-c2ccccc2)n1C (stereo not drawn) | -5.2% |
| COc1ccc(C(=O)OCC(=O)NCC2CCCCC2)cc1S(=O)(=O)N1CCCc2ccccc21 | -5.3% |
| Cn1c2ccccc2c2c(C(=O)N3CCN(c4ccc(F)cc4)CC3)cn(C3CCCC3)c(=O)c21 | -11.3% |
| O=C1c2ccccc2C(=O)c2c1cccc2N1CCN(Cc2ccccc2)CC1 | 8.5% |
| C=C(C)CNC(=S)/N=c1\scc(C)n1CC | -4.4% |
| CC1(C)OC(=O)N2CCc3ccccc3C21C (stereo not drawn) | 0.2% |
| COc1ccc(CCN(Cc2cc3cccc(C)c3[nH]c2=O)C(=O)N2CCCC2)cc1OC | -91.4% |
| Cc1cnc(NC(=O)C2CCCC2)s1 | -57.6% |
| Cc1ccc(C(=O)Nc2ccc3c(c2)OCO3)cc1S(=O)(=O)N1CCCCC1 | 7.1% |
| CCOC(=O)c1c(N=CN(C)C)c(C#N)c2n1CCCC2 | -8.6% |
| CSCCC(C(=O)NC1=NCCS1)N1C(=O)c2ccccc2C1=O (stereo not drawn) | 5.7% |
| Cc1ccc(Cn2nnc3c(=O)n(CC(=O)N4CCCCC4)cnc32)cc1 | 5.6% |
| Cc1n[nH]c(C)c1S(=O)(=O)N1CCCC(C(=O)NCC2COc3ccccc3O2)C1 (stereo not drawn) | -3.9% |
| Nc1nonc1-c1noc(-c2ccc(Br)o2)n1 | 9.6% |
| Cc1cnc(NC(=O)CSc2nnc(-c3ccccc3)n2Cc2ccccc2)s1 | -2% |
| O=C1c2ccccc2C2=Nc3ccccc3SC(c3ccccc3F)C12 (stereo not drawn) | -0.2% |
| CCOC(=O)c1ccc(NC(=O)CS(=O)(=O)c2cn(CC)c3ccccc23)cc1 | -6.9% |
| COc1ccc(OC)c(N=Cc2c(O)[nH]c3ccccc23)c1 | 41.3% (active) |
| Cc1ccc(F)cc1NC(=O)c1ccc2c(c1)OCO2 | -96.8% |
| CCCc1nc2scc(-c3ccc(C)cc3)c2c(=O)n1N | -5.6% |
| CC(=O)Nc1ccc(S(=O)(=O)N2CCN(C(=O)c3ccccc3F)CC2)cc1 | -7.6% |
